PubChem BioAssay (Tox21)
“And” between values parts separate entries of the source, which are not always exact repeats. Identical values can stand only once. Results filed as inconclusive are left out. Some structures have more than one record in an assay (separate samples or runs), and their calls can disagree. The source made the active and inactive calls. Unless noted, calls follow the shape of the dose curve; as a rule, active = well fitted curve in the direction sought with a large enough effect in the repeat runs; inconclusive = weak or mixed curves; inactive = no such curve, though single readings can be large; an effect the other way counts as inactive or inconclusive.

Legend:
[1] = qHTS assay to identify small molecule agonists of the sonic hedgehog signaling (Shh) pathway (AID 1259368; calls by dose curve;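 also: NIH/3T3-derived 3T3Gli1-Luc cells carrying a stable Gli1-driven firefly luciferase reporter; series mostly up to about 92 µM; nearly all actives have a fitted effect of over 15% in size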)
In short: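 Read-out: firefly luciferase luminescence from a Gli1 response element reporter stably integrated in NIH/3T3-derived 3T3Gli1-Luc cells, measured 30 min at room temperature after reagent addition. Compound exposure lasted 24 hr at 37 C, 5% CO2.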

[2] = biological target: Estrogen receptor beta (Homo sapiens) (UniProt Q92731); assay: qHTS assay to identify small molecule agonists of the estrogen receptor beta (ER-beta) signaling pathway (AID 1259377; active = well fitted activation curve with a large enough effect in the signal ratio in the repeat runs, not every such curve was filed as active; the % refers to the signal ratio; also: potency is read from the fitted curve at half-maximal effect)
In short: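 Measured by fluorescence intensity from a B/G FRET beta-lactamase substrate (2 h, room temperature) in ER-beta-UAS-bla HEK293T cells treated with DMSO-dissolved compounds for 16 hr at 37C and 5% CO2.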

[3] = biological target: Estrogen receptor beta (Homo sapiens) (UniProt Q92731); assay: qHTS assay to identify small molecule antagonists of the estrogen receptor beta (ER-beta) signaling pathway (AID 1259378; active = well fitted inhibition curve with a large enough effect in the signal ratio in the repeat runs, not every such curve was filed as active; the % refers to the signal ratio)
In short: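 ER-beta-UAS-bla HEK293T cells in 2% charcoal-stripped FBS medium treated with compound plus 1nM final 17-beta-estradiol for 16 hr at 37C. Beta-lactamase reporter read by FRET substrate fluorescence after 2 hours at room temperature.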

[4] = qHTS assay to identify small molecule agonists of the androgen receptor (AR) signaling pathway in the presence of an antagonist - cell viability counter screen (AID 1259379); also: nearly all actives have a fitted effect of over 25% in size; also: potency is read from the fitted curve at half-maximal effect;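 as to activity change, negative = cytotoxicity: MDA-kb2 human breast cancer cells carrying an MMTV luciferase reporter; series mostly up to about 92 µM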
In short: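 Viability counter screen: CellTiter-Fluor fluorescence, measured in the same wells as the luciferase read-out. MDA-kb2 cells, 3,000/well, with nilutamide at 3.0uM final and compounds at 15 concentrations, 16 hr at 37C, 0% CO2.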

[5] = qHTS assay to identify small molecule antagonists of the estrogen receptor beta (ER-beta) signaling pathway - cell viability counter screen (AID 1259382); also: nearly all actives have a fitted effect of over 55% in size; also: potency is read from the fitted curve at half-maximal effect; as to activity change, negative = cytotoxicity: series mostly up to about 92 µM
In short: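 Luminescent ATP read-out (CellTiter-Glo, 30 min, RT) taken in the same wells as the bla reporter assay. HEK293T ER-beta-UAS-bla cells in 2% charcoal-stripped FBS were exposed to compounds with 1nM E2 for 16 hr at 37C.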

[6] = biological target: Estrogen receptor (Homo sapiens) (UniProt P03372); assay: qHTS assay to identify small molecule agonists of the estrogen receptor alpha (ER-alpha) signaling pathway in the presence of an antagonist (AID 1259383; calls by dose curve; also: nearly all actives have a fitted effect of over 15% in size; also: potency is read from the fitted curve at half-maximal effect; as to activation: top concentration of the series differs between compounds)
In short: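 Luciferase luminescence (ONE-Glo, 30min at room temperature) measured in VM7Luc4E2 cells after 22hr compound exposure at 15 concentrations, with 10.0nM ICI-182,780 final present; cells express endogenous ER-alpha and carry four EREs upstream of luciferase.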

[7] = qHTS assay to identify small molecule agonists or antagonists of the thyroid stimulating hormone receptor (TSHR) signaling pathway - wild type cell line counter screen (AID 1259384; calls by dose curve)
In short: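 Wild-type Hek293 cells, 800/well, 18 h at 37C, then compound with Ro20-1724 for 30 min RT. cAMP by HTRF (cAMP-d2/anti-cAMP cryptate), 1 h RT, fluorescence read. 15 concentrations, triplicates.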

[8] = biological target: Thyrotropin receptor (Homo sapiens) (UniProt P16473); assay: qHTS assay to identify small molecule antagonists of the thyroid stimulating hormone receptor (TSHR) signaling pathway (AID 1259385; calls by dose curve; also: nearly all actives have a fitted effect of over 20% in size)
In short: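 TSHR-HEK293 cells (800/well) plated 18 h, then compounds with Ro20-1724 and TSH at 1.5 ng/mL final, 30 min at room temperature. cAMP quantified by HTRF (cAMP-d2/anti-cAMP-cryptate, 1 h); 15 concentrations in triplicate.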

[9] = qHTS assay to identify small molecule agonists of the estrogen receptor alpha (ER-alpha) signaling pathway in the presence of an antagonist - cell viability counter screen (AID 1259386);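 also: cells exposed to compounds for 22 h at 37 °C before the viability read; nearly all actives have a fitted effect of over 30% in size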; also: potency is read from the fitted curve at half-maximal effect; as to activity change, negative = cytotoxicity: series mostly up to about 92 µM
In short: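 Read-out: CellTiter-Fluor fluorescence after 1hr reagent incubation, measured in the same wells as the luciferase readout. VM7Luc4E2 cells were exposed to 15 compound concentrations with 10.0nM ICI-182,780 for 22hr at 37C.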

[10] = biological target: Progesterone receptor (Homo sapiens) (UniProt P06401); assay: qHTS assay to identify small molecule agonists of the progesterone receptor (PR) signaling pathway (AID 1346784; calls by dose curve; also: nearly all actives have a fitted effect of over 30% in size)
In short: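 The screen uses PR-UAS-bla HEK 293T cells in charcoal-stripped serum (2%). Compounds are applied for 16 hr at 37C after a 6 hr pre-incubation, and reporter activity is detected with a FRET beta-lactamase substrate after 2 hr at room temperature.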

[11] = qHTS assay to identify small molecule antagonists of the progesterone receptor (PR) signaling pathway - cell viability counter screen (AID 1346798); also: series mostly up to about 92 µM; nearly all actives have a fitted effect of over 50% in size
In short: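 Viability was determined by ATP-based luminescence (CellTiter-Glo) in PR-UAS-bla HEK293T cells cultured in 2% charcoal-stripped serum and incubated 16 hr with compounds under R5020 stimulation.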

[12] = qHTS assay to identify small molecule agonists of the TGF-beta/Smad signaling pathway - cell viability counter screen (AID 1346829); also: nearly all actives have a fitted effect of over 45% in size; also: potency is read from the fitted curve at half-maximal effect; as to activity change, negative = cytotoxicity: top concentration of the series differs between compounds
In short: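 Same-well cytotoxicity: CellTiter-Glo added after the 2 hr room-temperature beta-lactamase substrate step, luminescence measured 30 min later; cells had 5 hr of compound at 37 C.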

[13] = qHTS assay to identify small molecule agonists of the TGF-beta/Smad signaling pathway (AID 1346859; active = well fitted activation curve with a large enough effect in the signal ratio in the repeat runs, not every such curve was filed as active; the % refers to the signal ratio; also: series mostly up to about 77 µM)
In short: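 Dual-wavelength fluorescence (460/530 nm emission) quantified beta-lactamase expression under the Smad binding element in HEK 293T cells following 5 hr compound treatment at 37 C.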

[14] = biological target: Thyrotropin-releasing hormone receptor (Homo sapiens) (UniProt P34981); assay: qHTS assay to identify small molecule antagonists of the thyrotropin-releasing hormone receptor (TRHR) signaling pathway (AID 1346877; active = well fitted inhibition curve with a large enough effect in the repeat runs, not every such curve was filed as active; also: series mostly up to about 51 µM)
In short: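 HEK293/TRHR cells, 18 h, 37 °C; Ca2+ dye 2 h; cpd 5 min RT; TRH 1 nM final; fluorescence read 3 min, 1 s intervals; 15 concs, triplicate.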

[15] = biological target: Progesterone receptor (Homo sapiens) (UniProt P06401); assay: qHTS assay to identify small molecule antagonists of the progesterone receptor (PR) signaling pathway (AID 1346795; active = well fitted inhibition curve with a large enough effect in the signal ratio in the repeat runs, not every such curve was filed as active; the % refers to the signal ratio; also: potency is read from the fitted curve at half-maximal effect)
In short: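 After 6 hr plating at 37C in 2% stripped-serum medium, PR-UAS-bla HEK293T cells got compounds, then 1 nM R5020. Sixteen hours later, LiveBLAzer substrate was applied for 2 hr at room temperature and fluorescence was recorded.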

[16] = qHTS assay to identify small molecule agonists of the progesterone receptor (PR) signaling pathway - cell viability counter screen (AID 1346799; calls by dose curve; also: nearly all actives have a fitted effect of over 45% in size)
In short: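 Viability was scored by ATP luminescence (CellTiter-Glo, 30 min, room temperature) in the same wells used for the reporter readout, after 16 hr compound exposure of PR-UAS-bla HEK293T cells.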

[17] = qHTS assay to identify small molecule antagonists of the TGF-beta/Smad signaling pathway - cell viability counter screen (AID 1346824); also: nearly all actives have a fitted effect of over 50% in size
In short: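 SBE-bla HEK 293T cells, incubated overnight, then compound plus 0.25 ng/mL TGF-beta1 (stock added) for 5 hr at 37 C. Viability was read in the same wells by CellTiter-Glo luminescence after 30 min at room temperature.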

[18] = qHTS assay to identify small molecule agonists of the estrogen receptor beta (ER-beta) signaling pathway - cell viability counter screen (AID 1259380); also: nearly all actives have a fitted effect of over 30% in size
In short: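 Luminescence read-out (CellTiter-Glo, 30 min, room temp) taken in the same wells as the beta-lactamase reporter assay; ER-beta-UAS-bla HEK293T cells exposed to DMSO-dissolved compounds for 16 hr at 37C in 2% charcoal-stripped FBS medium.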

[19] = biological target: Androgen receptor (Homo sapiens) (UniProt P10275); assay: qHTS assay to identify small molecule agonists of the androgen receptor (AR) signaling pathway in the presence of an antagonist (AID 1259381; calls by dose curve; also: nearly all actives have a fitted effect of over 15% in size)
In short: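 Luciferase read-out (ONE-Glo, 30min room temperature) in MDA-kb2 MMTV-reporter cells; agonist mode run in presence of AR antagonist nilutamide, 3.0uM final. Compounds tested as 15-point series, 16hr exposure at 37C, 0% CO2.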
% is scaled to controls: 0 for no effect and ±100 for the full control effect.

Sequence of Thyrotropin receptor (Homo sapiens) (P16473 whole entry, looked up): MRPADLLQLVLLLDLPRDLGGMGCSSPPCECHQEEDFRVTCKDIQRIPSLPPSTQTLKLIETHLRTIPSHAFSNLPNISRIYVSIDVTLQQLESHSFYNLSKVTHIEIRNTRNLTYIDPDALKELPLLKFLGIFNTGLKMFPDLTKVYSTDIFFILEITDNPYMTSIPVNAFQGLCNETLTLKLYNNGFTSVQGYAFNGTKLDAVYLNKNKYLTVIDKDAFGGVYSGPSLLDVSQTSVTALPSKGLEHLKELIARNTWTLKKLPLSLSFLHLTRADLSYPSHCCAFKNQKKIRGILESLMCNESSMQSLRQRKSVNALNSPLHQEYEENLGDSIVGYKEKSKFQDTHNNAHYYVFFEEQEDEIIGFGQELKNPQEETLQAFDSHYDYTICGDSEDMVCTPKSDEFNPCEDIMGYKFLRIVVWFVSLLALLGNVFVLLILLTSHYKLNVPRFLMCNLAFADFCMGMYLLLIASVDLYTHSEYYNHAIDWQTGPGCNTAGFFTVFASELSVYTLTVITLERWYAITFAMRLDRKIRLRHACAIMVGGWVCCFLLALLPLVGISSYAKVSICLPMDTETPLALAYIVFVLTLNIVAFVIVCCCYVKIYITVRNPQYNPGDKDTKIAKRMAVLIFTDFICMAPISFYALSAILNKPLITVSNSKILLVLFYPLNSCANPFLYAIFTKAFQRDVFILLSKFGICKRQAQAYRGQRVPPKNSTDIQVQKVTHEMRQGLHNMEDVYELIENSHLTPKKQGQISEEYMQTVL
Sequence of Thyrotropin-releasing hormone receptor (Homo sapiens) (P34981 whole entry, looked up): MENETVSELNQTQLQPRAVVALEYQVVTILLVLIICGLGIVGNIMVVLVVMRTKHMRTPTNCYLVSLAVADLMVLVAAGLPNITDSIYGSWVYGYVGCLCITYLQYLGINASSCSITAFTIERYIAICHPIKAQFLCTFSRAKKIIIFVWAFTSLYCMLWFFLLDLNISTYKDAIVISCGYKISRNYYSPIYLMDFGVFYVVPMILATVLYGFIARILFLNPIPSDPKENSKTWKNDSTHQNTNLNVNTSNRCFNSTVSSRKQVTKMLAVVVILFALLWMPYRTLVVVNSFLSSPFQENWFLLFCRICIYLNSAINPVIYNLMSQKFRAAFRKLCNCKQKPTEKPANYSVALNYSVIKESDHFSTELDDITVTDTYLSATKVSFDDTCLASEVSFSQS
Sequence of Estrogen receptor (Homo sapiens) (P03372 whole entry, looked up): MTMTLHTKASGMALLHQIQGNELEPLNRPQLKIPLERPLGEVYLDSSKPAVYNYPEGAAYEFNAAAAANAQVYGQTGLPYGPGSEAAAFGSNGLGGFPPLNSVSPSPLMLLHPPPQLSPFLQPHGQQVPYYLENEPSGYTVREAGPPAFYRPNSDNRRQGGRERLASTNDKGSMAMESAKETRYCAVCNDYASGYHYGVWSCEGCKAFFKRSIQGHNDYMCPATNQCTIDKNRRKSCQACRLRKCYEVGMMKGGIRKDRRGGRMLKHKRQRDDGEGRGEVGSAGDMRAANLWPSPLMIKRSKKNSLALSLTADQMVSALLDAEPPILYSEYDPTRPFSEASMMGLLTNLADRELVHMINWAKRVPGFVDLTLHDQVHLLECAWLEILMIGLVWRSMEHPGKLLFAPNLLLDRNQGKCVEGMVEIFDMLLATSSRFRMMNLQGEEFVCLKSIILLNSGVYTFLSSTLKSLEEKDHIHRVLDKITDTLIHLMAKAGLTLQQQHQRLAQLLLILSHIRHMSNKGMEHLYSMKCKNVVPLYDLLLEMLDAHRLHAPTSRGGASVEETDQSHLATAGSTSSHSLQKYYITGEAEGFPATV
Sequence of Progesterone receptor (Homo sapiens) (P06401 whole entry, looked up): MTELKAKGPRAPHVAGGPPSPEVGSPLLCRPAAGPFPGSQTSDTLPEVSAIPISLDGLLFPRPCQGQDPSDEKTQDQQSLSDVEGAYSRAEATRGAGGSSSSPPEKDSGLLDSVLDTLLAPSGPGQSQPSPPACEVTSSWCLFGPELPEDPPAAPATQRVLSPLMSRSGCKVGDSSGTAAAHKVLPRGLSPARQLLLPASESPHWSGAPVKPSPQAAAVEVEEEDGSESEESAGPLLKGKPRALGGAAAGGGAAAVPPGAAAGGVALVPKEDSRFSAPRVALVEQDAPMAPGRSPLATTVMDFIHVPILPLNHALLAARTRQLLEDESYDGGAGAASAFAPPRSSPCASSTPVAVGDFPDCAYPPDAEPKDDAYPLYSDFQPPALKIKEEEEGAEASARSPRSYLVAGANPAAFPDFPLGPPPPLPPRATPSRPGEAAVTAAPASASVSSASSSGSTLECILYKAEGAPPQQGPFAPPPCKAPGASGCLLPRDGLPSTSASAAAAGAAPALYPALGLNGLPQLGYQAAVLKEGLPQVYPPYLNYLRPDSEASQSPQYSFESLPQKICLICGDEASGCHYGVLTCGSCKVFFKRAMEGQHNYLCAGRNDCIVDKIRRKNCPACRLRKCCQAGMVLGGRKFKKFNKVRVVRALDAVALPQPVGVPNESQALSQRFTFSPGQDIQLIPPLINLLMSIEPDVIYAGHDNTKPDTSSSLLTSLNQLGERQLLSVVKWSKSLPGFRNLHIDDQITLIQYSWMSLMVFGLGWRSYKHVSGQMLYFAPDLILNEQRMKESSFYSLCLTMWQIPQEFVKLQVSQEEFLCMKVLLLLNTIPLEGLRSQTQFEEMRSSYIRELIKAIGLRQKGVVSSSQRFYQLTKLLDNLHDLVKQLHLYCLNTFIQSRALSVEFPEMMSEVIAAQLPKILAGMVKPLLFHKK
Sequence of Estrogen receptor beta (Homo sapiens) (Q92731 whole entry, looked up): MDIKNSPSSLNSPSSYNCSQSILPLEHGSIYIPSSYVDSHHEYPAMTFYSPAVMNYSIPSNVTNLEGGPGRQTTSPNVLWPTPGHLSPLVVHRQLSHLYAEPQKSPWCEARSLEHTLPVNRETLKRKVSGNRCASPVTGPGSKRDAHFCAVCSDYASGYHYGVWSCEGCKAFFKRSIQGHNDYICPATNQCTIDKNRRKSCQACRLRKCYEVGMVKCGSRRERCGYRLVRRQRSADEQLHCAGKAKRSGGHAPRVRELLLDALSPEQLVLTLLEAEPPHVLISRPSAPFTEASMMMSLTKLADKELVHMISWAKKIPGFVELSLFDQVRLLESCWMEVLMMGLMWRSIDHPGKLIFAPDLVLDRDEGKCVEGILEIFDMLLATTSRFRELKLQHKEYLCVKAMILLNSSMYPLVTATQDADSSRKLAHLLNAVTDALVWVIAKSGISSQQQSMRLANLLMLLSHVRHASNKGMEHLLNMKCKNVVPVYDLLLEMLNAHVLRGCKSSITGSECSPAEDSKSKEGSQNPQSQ
Sequence of Androgen receptor (Homo sapiens) (P10275 whole entry, looked up): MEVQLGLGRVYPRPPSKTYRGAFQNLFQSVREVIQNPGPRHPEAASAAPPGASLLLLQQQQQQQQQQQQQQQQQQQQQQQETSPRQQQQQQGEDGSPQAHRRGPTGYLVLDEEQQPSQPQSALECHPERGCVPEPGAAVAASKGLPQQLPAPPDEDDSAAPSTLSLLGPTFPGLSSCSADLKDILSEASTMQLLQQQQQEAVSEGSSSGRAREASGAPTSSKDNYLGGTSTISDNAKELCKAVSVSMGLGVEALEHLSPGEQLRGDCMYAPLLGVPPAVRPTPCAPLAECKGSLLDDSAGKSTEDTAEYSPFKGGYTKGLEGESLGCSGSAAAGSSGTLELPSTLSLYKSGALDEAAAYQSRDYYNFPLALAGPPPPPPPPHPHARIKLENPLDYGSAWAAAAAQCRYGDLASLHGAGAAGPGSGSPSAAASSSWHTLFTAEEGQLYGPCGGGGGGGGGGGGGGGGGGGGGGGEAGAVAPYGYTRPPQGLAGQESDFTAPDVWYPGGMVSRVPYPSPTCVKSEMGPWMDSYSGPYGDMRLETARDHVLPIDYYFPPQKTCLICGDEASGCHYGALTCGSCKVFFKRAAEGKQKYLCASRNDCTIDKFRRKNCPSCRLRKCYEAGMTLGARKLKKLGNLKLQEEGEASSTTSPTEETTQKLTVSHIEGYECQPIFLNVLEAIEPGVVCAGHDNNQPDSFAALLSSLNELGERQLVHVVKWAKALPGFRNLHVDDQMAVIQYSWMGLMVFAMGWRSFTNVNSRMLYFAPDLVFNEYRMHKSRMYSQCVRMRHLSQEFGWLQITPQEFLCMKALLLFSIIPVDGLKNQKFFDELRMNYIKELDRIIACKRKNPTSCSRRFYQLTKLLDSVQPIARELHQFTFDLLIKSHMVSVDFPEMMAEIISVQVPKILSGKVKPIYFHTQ

CN(C)c1ccc(C(=N)c2ccc(N(C)C)cc2)cc1
inactive: outcome [1] | Potency [2] | Potency [3] | Potency [5] | Potency [6] | outcome [7] | outcome [8] | Potency [10] | Potency [11] | Potency [12] | outcome [13] | outcome [14]
active: Potency [4] 30.3 µM and 26.3 µM | Potency [9] 30.3 µM and 20.9 µM

O=C1O[C@H](CO)[C@@H](O)[C@H](O)[C@H]1O
inactive: outcome [1] | Potency [2] | Potency [3] | Potency [4] | Potency [5] | Potency [6] | outcome [7] | outcome [8] | Potency [9] | Potency [10] | Potency [15] | Potency [11] | Potency [16] | Potency [12] | outcome [13] | outcome [14]

CC#C[C@]1(O)CC[C@H]2[C@@H]3CCC4=CC(=O)CCC4=C3[C@@H](c3ccc(N(C)C)cc3)C[C@@]21C
inactive: outcome [1] | Potency [2] | Potency [4] | Potency [5] | Potency [6] | outcome [7] | outcome [8] | Potency [9] | Potency [10] | Potency [11] | Potency [16] | Potency [17] | Potency [12] | outcome [14]

c1ccc2ccccc2c1
inactive: outcome [1] | Potency [4] | Potency [18] | Potency [5] | Potency [6] | outcome [7] | outcome [8] | Potency [9] | Potency [10] | Potency [15] | Potency [11] | Potency [16] | Potency [12] | outcome [13] | outcome [14]

OC[C@@H](O)[C@H](O)[C@H](O)[C@@H](O)CO
inactive: outcome [1] | Potency [4] | Potency [18] | Potency [5] | Potency [6] | outcome [7] | outcome [8] | Potency [9] | Potency [10] | Potency [15] | Potency [11] | Potency [16] | Potency [17] | Potency [12] | outcome [13]

O=C(c1ccc(O)cc1)c1ccc(O)cc1O
inactive: outcome [1] | Potency [4] | Potency [18] | Potency [5] | outcome [7] | outcome [8] | Potency [9] | Potency [10] | Potency [17] | Potency [12] | outcome [13] | outcome [14]
active: Potency [2] 13.8 µM and 12.2 µM | Potency [6] 15.5 µM and 13.7 µM | Potency [15] 19.5 µM

O=S(=O)(O)c1cc(S(=O)(=O)O)c2c(N=Nc3ccccc3)c(O)ccc2c1
inactive: outcome [1] | Potency [2] | Potency [3] | Potency [18] | Potency [5] | Potency [6] | outcome [7] | outcome [8] | Potency [10] | Potency [15] | Potency [11] | Potency [16] | Potency [12] | outcome [13] | outcome [14]
active: Potency [4] 30.8 µM and 54.5 µM | Potency [9] 61.4 µM and 27.3 µM

CCOC(=O)C1OC1c1ccccc1 (stereo not given)
inactive: outcome [1] | Potency [4] | Potency [5] | Potency [9] | Potency [10] | Potency [15] | Potency [11] | Potency [16] | Potency [17] | Potency [12] | outcome [13] | outcome [14]

NC(=O)/N=N/C(N)=O
inactive: outcome [1] | Potency [2] | Potency [3] | Potency [4] | Potency [18] | Potency [5] | Potency [6] | Potency [9] | Potency [10] | Potency [15] | Potency [11] | Potency [16] | Potency [17] | Potency [12] | outcome [13] | outcome [14]

CCc1ccc(O)cc1
inactive: outcome [1] | Potency [2] | Potency [3] | Potency [4] | Potency [19] | Potency [5] | outcome [7] | outcome [8] | Potency [9] | Potency [10] | Potency [15] | Potency [11] | Potency [16] | Potency [17] | Potency [12] | outcome [13]

CCC(=O)O
inactive: outcome [1] | Potency [4] | Potency [18] | Potency [5] | Potency [6] | Potency [9] | Potency [11] | activity change, negative = cytotoxicity [16] -3.72% [at 19 µM] | Potency [17] | Potency [12] | outcome [13]

CCCCCCCCCCCCN
inactive and 21.9 µM (active): Potency [12]
inactive: outcome [1] | Potency [4] | outcome [7] | outcome [8] | Potency [9] | Potency [10] | Potency [15] | Potency [11] | Potency [16] | outcome [13] | outcome [14]
54.5 µM (active) and inactive: Potency [5]

OCC#CCO
inactive: outcome [1] | Potency [2] | Potency [3] | Potency [4] | Potency [18] | Potency [5] | outcome [7] | outcome [8] | Potency [9] | Potency [10] | Potency [15] | Potency [11] | Potency [16] | Potency [12] | outcome [13] | outcome [14]
